# PubChem BioAssay (Tox21)
# Several values for one entry are separate records, joined by “and”; a condition that tells them apart may be missing. Equal entries are not always repeated. Inconclusive results are not listed. A call without a number means that no potency is given here. Activity calls are given as the source filed them. The call rests on the fitted dose curve; in most records, active means well fitted cell-killing curve with a large enough effect in the repeat runs; inconclusive means weak or mixed curves, or effect the other way; inactive means flat fitted curve, though single readings scatter.
# Test: qHTS assay to identify small molecule agonists of the estrogen receptor beta (ER-beta) signaling pathway - cell viability counter screen (AID 1259380); further: nearly all actives have a fitted effect of over 30% in size
# Settings: ER-beta-bla HEK293T viability, CellTiter-Glo luminescence, 16 h; series mostly up to 92.4 µM
# Source text: National Center for Advancing Translational Sciences [NCATS]
# NIH Chemical Genomics Center [NCGC]
# U.S. Environmental Protection Agency [EPA]
# National Institutes of Environmental Health Sciences [NIEHS]
# National Toxicology Program [NTP]
# U.S. Food and Drug Administration [FDA]
# Estrogen receptor (ER), a nuclear hormone receptor, plays an important role in development, metabolic homeostasis and reproduction. Two subtypes of ER, ER-alpha and ER-beta, have similar expression patterns with some uniqueness in both types. Endocrine disrupting chemicals (EDCs) and their interactions with steroid hormone receptors like ER causes disruption of normal endocrine function. To identify the compounds that activate ER signaling, an ER beta-UAS-bla GripTite cell line (Life Technologies, Madison, WI, USA) containing a beta-lactamase reporter gene under the control of an UAS response element was used to screen Tox21 10K compound library. The cytotoxicity of the Tox21 compound library against the ER-beta-bla cell line was tested in parallel by measuring the cell viability using CellTiter-Glo assay in the same wells.
# Tox21 Assay Protocol Summary:
# ER-beta-UAS-bla HEK293T cells were dispensed at 2,000 cells/5 uL of assay medium containing 2% charcoal stripped FBS per well into black wall/clear-bottom 1536-well plates using a Multidrop Combi (ThermoFisher Scientific, Waltham, MA) dispenser. After the assay plates were incubated at a 37C and 5% CO2 for 6 hr, 23 nL of compounds dissolved in DMSO, positive controls or DMSO only was transferred to the assay plate by a Pintool station (Kalypsys, San Diego, CA). The plates were incubated at 37C and 5% CO2 for 16 hr. Then 1 uL of LiveBLAzerTM B/G FRET substrate was added using a BioRAPTR FRD (Flying Reagent Dispenser, Aurora Discovery, San Diego, CA) and then the plates were incubated at room temperature for 2 hours, and fluorescence intensity was measured by an Envision plate reader (PerkinElmer, Shelton, CT). For cell viability readout that measures cytotoxicity, 4 uL/well of CellTiter-Glo reagent was added into the assay plates using a FRD. After 30 min incubation at room temperature, the luminescence intensity in the plates was measured using a ViewLux (PerkinElmer) plate reader.
# Potency means the concentration at half of the fitted maximal effect.
Structure (SMILES),Potency,"activity change, negative = cytotoxicity"
CCC(COC(=O)c1cc(OC)c(OC)c(OC)c1)(c1ccccc1)N(C)C (stereo not given),inactive,
Clc1cc(Cl)c(Cl)c(Cl)c1,inactive,
O=C1c2ccccc2C(=O)C1C(=O)C(c1ccccc1)c1ccccc1,inactive,
O=S1OC[C@@H]2[C@H](CO1)[C@]1(Cl)C(Cl)=C(Cl)[C@@]2(Cl)C1(Cl)Cl (stereo not given in full),inactive,
COc1ccc(-c2ccccc2)cc1NNC(=O)OC(C)C,35.8 µM (active),
O=Cc1ccc2c(c1)OCO2,inactive,
BrCCCCBr,inactive,
NCC(CC(=O)O)c1ccc(Cl)cc1 (stereo not given),,4.02% [at 0.349 µM] (inactive)
Nc1nc(N)nc(N)n1,inactive,
Clc1cccc2ccccc12,inactive,
CNP(=O)(OC)Oc1ccc(C(C)(C)C)cc1Cl (stereo not given),inactive,
ClP(Cl)(Cl)(Cl)Cl,inactive,
CCCN(CC1CC1)c1c([N+](=O)[O-])cc(C(F)(F)F)cc1[N+](=O)[O-],inactive,
COC(=O)c1cncn1C(C)c1ccccc1 (stereo not given),inactive,
CCN(C)N=O,inactive,
O=S(=O)(Cl)c1ccccc1,inactive,
CCCCCC[N+](=O)[O-],inactive,
N#Cc1cc(I)c(O)c(I)c1,inactive,
CO/N=C(/C(=O)OC)c1ccccc1COc1ccccc1C,15.4 µM (active),
C=CCC1([C@H](C)CCC)C(=O)NC(=O)NC1=O,inactive,

Structure (SMILES),Potency,"activity change, negative = cytotoxicity"
Clc1cc(C(Cl)(Cl)Cl)cnc1Cl,inactive,
COCC(C)N(C(=O)CCl)c1c(C)csc1C (stereo not given),inactive,
CCCN(CCCl)c1c([N+](=O)[O-])cc(C(F)(F)F)cc1[N+](=O)[O-],inactive,
CC(=O)NC1CCSC1=O (stereo not given),inactive,
O=[N+]([O-])c1cc(C(F)(F)F)cc([N+](=O)[O-])c1Cl,54.7 µM (active),
CN1C(=O)C(O)N=C(c2ccccc2)c2cc(Cl)ccc21 (stereo not given),inactive,
Cc1ccc(N)cc1C,inactive,
CCOP(=S)(OCC)SCn1nnc2ccccc2c1=O,inactive,
CCCCCCCCCCOC(=O)c1ccccc1C(=O)OCCCCCCCCCC,inactive,
CCOP(=S)(Oc1ccc([N+](=O)[O-])cc1)c1ccccc1 (stereo not given),inactive,
C[N+](C)(C)CCCl,inactive,
O=C(CCl)c1ccc(Cl)cc1Cl,38.4 µM (active) and 18.8 µM (active),
Cc1ccccc1CCl,inactive,
CCOP(=S)(OCC)SCSCC,inactive,
C=CC(=O)OCCCCO,inactive,
CNC(C)Cc1ccccc1OC (stereo not given),inactive,
O=C=Nc1ccc(Cl)cc1,2.43 µM (active),
CCOP(=S)(OCC)Oc1cc(Cl)c(Br)cc1Cl,inactive,
CCOc1nc(F)cc2nc(S(=O)(=O)Nc3c(Cl)cccc3Cl)nn12,inactive,
COP(=S)(OC)Oc1ccc([N+](=O)[O-])cc1Cl,inactive,
